Cycloheximide cs: affects cycloheximide protein synthesis inhibition readout, counter-screen; cell reporter, cycloheximide protein synthesis inhibition counterscreen; max response, %; hit rate 12% among 300,000; AID 2314; in the data active = max response mostly above about 13%, no sharp cut-off; inactive = mostly below about 14%; also: read at 38.3 µM for the half of the compounds with a filed dose; 0% is about no effect
AMA1 RON2 block: inhibitors of Plasmodium falciparum AMA1-RON2 interaction; Potency, µM (top dose mostly 58.2 µM), inactives show at the top dose activity change, negative = inhibition, actives largely listed as inhibitors; AlphaScreen AMA1-biotinylated RON2 peptide binding; hit rate 0.2% among 360,000;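 also: potency is read from the fitted curve at half-maximal effect; 0% = vehicle wells and -100% = peptide control; nearly all actives have a fitted effect of over 45% in size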
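AMA1 (3D7) with his tag at 25 nM final met compounds first, then biotinylated RON2 peptide at 25 nM; detection used donor plus acceptor beads, 10 µg/mL apiece, read by AlphaScreen after 30 min at room temperature.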
Shiga inhibitor: Shiga toxin inhibition; Vero cells, Shiga toxin protein synthesis inhibition reporter; inhibition, % at 38.7 µM; hit rate 9.2% among 290,000; AID 2315; in the data active = inhibition mostly above about 28%, no sharp cut-off; inactive = mostly below about 43%; also: 0% is about no effect
SARS PLP yeast: SARS-CoV PLP inhibition in yeast. S. cerevisiae expressing SARS-CoV PLpro, growth rescue. Potency, µM (top dose mostly 32.9 µM), for the others: top-dose activity, positive = growth rescue, most hits filed as activators. hit rate 0.19% among 330,000. AID 485353; calls by dose curve; also: potency is read from the fitted curve at half-maximal effect; 0% is about no effect; nearly all actives have a fitted effect of over 55% in size
Pf growth 96h: inhibits malaria parasite growth, 96 h. P. falciparum luciferase reporter growth, 96 h. Potency, µM (titrated, usually from 28.7 µM), without a hit: at the top dose activity change, negative = inhibition, most hits filed as inhibitors. hit rate 6.9% among 320,000; also: potency is read from the fitted curve at half-maximal effect; % is scaled to controls: 0 for no effect and ±100 for the full control effect
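Parasite growth measured via integrated firefly luciferase reporter in P. falciparum. Infected erythrocytes at 2% hematocrit, 0.05% parasitemia final were treated 96 hours at 37 C under 5% CO2, and luminescence was read.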
Pf growth 48h: inhibits P. falciparum growth in the first generation, 48 h; P. falciparum luciferase growth in erythrocytes, 48 h; Potency, µM (highest dose often 28.7 µM), without a hit: at the highest dose activity change, negative = inhibition, usual class: inhibitors; hit rate 5.9% among 310,000; AID 504832; also: potency is read from the fitted curve at half-maximal effect; % is scaled to controls: 0 for no effect and ±100 for the full control effect
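Here the parasites carry a stable luciferase gene and grow inside erythrocytes in Albumax-based RPMI medium with compound for one erythrocytic cycle. Activity is scored as loss of luminescent signal.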
* marks the source's active call; other numbers are inactive results; [ ] = dose if it differs, or a comment. This is a sample that favours compounds with a hit; in the whole collection about 19% have one here. Unless noted, calls follow the shape of the dose curve; as a rule, active = well fitted curve in the direction sought with a large enough effect; inconclusive = small, poorly fitted or top-dose-only effect, or another doubt; inactive = no such curve, though single readings can be large; an effect the other way counts as inactive or inconclusive.

How did CCOC(=O)C(=O)Nc1cc(C)nn1-c1nc2ccccc2[nH]1 do in these assays?
Cycloheximide cs: 14; AMA1 RON2 block: 146%; Shiga inhibitor: 1; SARS PLP yeast: 0%; Pf growth 96h: 95%; Pf growth 48h: 56%

What do the screens show for `Nc1ccc2c(c1)Cc1c(F)cccc1-2`?
AMA1 RON2 block: -8%

What do the screens show for `Clc1ccc(-c2nc(-c3ccccn3)no2)cc1Cl`?
Cycloheximide cs: 66*; AMA1 RON2 block: 6%; Shiga inhibitor: 77*; SARS PLP yeast: 2%; Pf growth 96h: 492%; Pf growth 48h: -5%

How did COc1cccc(C(=O)NCc2ccc(-c3nc4ccccc4s3)cc2)c1 do in these assays?
Cycloheximide cs: 36*; AMA1 RON2 block: -2%; Shiga inhibitor: 70*; SARS PLP yeast: 3%; Pf growth 48h: 0%

Results for O=C(CSCc1ccccc1Cl)N/N=C/c1ccco1 ?
Cycloheximide cs: 13; AMA1 RON2 block: 6%; Shiga inhibitor: 46; SARS PLP yeast: -2%; Pf growth 96h: 13µM*; Pf growth 48h: 16%

Results for COc1cc(Cl)ccc1OCc1cc(C(=O)N2CCCC(OC)C2)no1 (centres undefined) ?
Cycloheximide cs: 54*; AMA1 RON2 block: 18%; Shiga inhibitor: 80*; SARS PLP yeast: -3%; Pf growth 96h: 18%; Pf growth 48h: 29%

How did CC1(C(=O)NCC2CCCCC2)CCN1C(=O)Cc1ccc(-c2ccccc2)cc1 (centres undefined) do in these assays?
AMA1 RON2 block: -12%

How did Nc1nnn(CC(=O)N/N=C/c2ccc(Cl)cc2Cl)n1 do in these assays?
Cycloheximide cs: 5; AMA1 RON2 block: 0%; Shiga inhibitor: 17; SARS PLP yeast: 0%; Pf growth 96h: 14%; Pf growth 48h: 52%

Results for Cc1c(C)n(Cc2ccccc2)c2ncnc(NN)c12 ?
Cycloheximide cs: 15*; AMA1 RON2 block: 40%; Shiga inhibitor: 60; SARS PLP yeast: -4%; Pf growth 96h: -8%; Pf growth 48h: 8%[0.00184 µM]

What do the screens show for `CCNc1nc(N)nc(-c2cc(Cl)ccc2O)n1`?
Cycloheximide cs: 49*; AMA1 RON2 block: 9%; Shiga inhibitor: 56*; SARS PLP yeast: -66%; Pf growth 96h: 299%; Pf growth 48h: 284%

How did CCc1ccccc1N(CC(=O)N1CCN(c2ccccc2)CC1)S(C)(=O)=O do in these assays?
Cycloheximide cs: -6; AMA1 RON2 block: 5%; Shiga inhibitor: 32; SARS PLP yeast: 5%; Pf growth 96h: -7%; Pf growth 48h: -19%

Results for CC(C)CCNC(=S)Nc1ccc(Br)cc1 ?
Cycloheximide cs: 30*; AMA1 RON2 block: -2%; Shiga inhibitor: 48*; SARS PLP yeast: -80%; Pf growth 96h: 2%; Pf growth 48h: inconclusive

What do the screens show for `Cc1ccc(OCc2cc(C(=O)N3CCN(C)C[C@@H]3c3ccccc3)no2)cc1C`?
Cycloheximide cs: 75*; AMA1 RON2 block: -19%; Shiga inhibitor: 123*; SARS PLP yeast: 0%; Pf growth 96h: inconclusive; Pf growth 48h: inconclusive

Results for CCCC(=O)C1=C(O)C(C(=O)OC)C(C)(C)CC1=Nc1cccc2ccccc12 (centres undefined) ?
Cycloheximide cs: 6; AMA1 RON2 block: -8%; Shiga inhibitor: 3; SARS PLP yeast: -27%; Pf growth 96h: -27%; Pf growth 48h: 5.2µM*

Results for O=C(N/N=C/c1ccc[nH]1)c1cc(-c2ccc(Cl)cc2)nc2ccccc12 ?
Cycloheximide cs: 9; AMA1 RON2 block: 21%; Shiga inhibitor: 10; SARS PLP yeast: -2%; Pf growth 96h: inconclusive; Pf growth 48h: inconclusive

What do the screens show for `CC(=O)NCc1cn2c(C)csc2n1`?
Cycloheximide cs: -1; AMA1 RON2 block: 0%; Shiga inhibitor: -3; SARS PLP yeast: inconclusive; Pf growth 96h: 7%; Pf growth 48h: 5%

Results for O=C1c2ccccc2C(=O)C1c1ccc(Cl)cc1 ?
Cycloheximide cs: 27*; AMA1 RON2 block: -5%; Shiga inhibitor: 47; SARS PLP yeast: 8%; Pf growth 96h: inconclusive; Pf growth 48h: inconclusive

How did CC(C)C[C@@H]1COc2cccc(N3CCN(Cc4ccccc4F)CC3)c2S(=O)(=O)N1 do in these assays?
AMA1 RON2 block: -15%

How did O=C(Nc1ccccc1C(=O)NC1CC1)c1ccc([N+](=O)[O-])o1 do in these assays?
AMA1 RON2 block: -14%; SARS PLP yeast: -3%; Pf growth 96h: 10µM*; Pf growth 48h: inconclusive

How did Cc1ccc(NC(=O)c2cccc3c2C(=O)N(C2CCCCC2)C3)cc1 do in these assays?
Cycloheximide cs: -1; AMA1 RON2 block: -6%; Shiga inhibitor: -11; SARS PLP yeast: inconclusive; Pf growth 96h: 12µM*; Pf growth 48h: 5%

How did Cc1ccc(Cn2c(SCC(=O)NCc3ccco3)nc3ccsc3c2=O)cc1 do in these assays?
Cycloheximide cs: 27*; AMA1 RON2 block: -2%; Shiga inhibitor: 42; SARS PLP yeast: 8%; Pf growth 96h: inconclusive; Pf growth 48h: 13µM*

What do the screens show for `Clc1c(-c2nnc3n2CCC3)sc2ccccc12`?
Cycloheximide cs: 15*; AMA1 RON2 block: 5%; Shiga inhibitor: 50; SARS PLP yeast: -10%; Pf growth 96h: inconclusive; Pf growth 48h: inconclusive

What do the screens show for `Nc1ncnc(Oc2ccccc2F)c1[N+](=O)[O-]`?
Cycloheximide cs: 1; AMA1 RON2 block: 24%; Shiga inhibitor: -12; SARS PLP yeast: 0%; Pf growth 96h: -15%; Pf growth 48h: -5%

How did O=C(O)c1ccc(-n2cc(-c3cc4ccccc4oc3=O)[nH]c2=S)cc1 do in these assays?
Cycloheximide cs: 32*; AMA1 RON2 block: -4%; Shiga inhibitor: 64*; SARS PLP yeast: 0%; Pf growth 96h: 0.17µM*; Pf growth 48h: 127%

How did COc1ccc(NC(=S)N2CCNC(=O)C2CC(=O)Nc2cccc(Cl)c2C)cc1 (centres undefined) do in these assays?
Cycloheximide cs: 5; AMA1 RON2 block: -6%; Shiga inhibitor: 9; SARS PLP yeast: 26%; Pf growth 96h: 9%; Pf growth 48h: 15%

What do the screens show for `Cc1c(Cl)cccc1NC(=O)CCN1C(=O)C2CC=CCC2C1=O` (centres undefined)?
Cycloheximide cs: -5; AMA1 RON2 block: 28%; Shiga inhibitor: -9; SARS PLP yeast: -2%; Pf growth 96h: 5.2µM*; Pf growth 48h: 13%

What do the screens show for `COc1ccccc1/C=C1\SC(=S)N(CCC(=O)Nc2cccc(O)c2)C1=O`?
Cycloheximide cs: 17*; AMA1 RON2 block: 2%; Shiga inhibitor: 27*; SARS PLP yeast: -1%; Pf growth 96h: 260%; Pf growth 48h: inconclusive

Results for Cc1cccc(C)c1OCc1cc(C(=O)N2CCN(c3ccccc3)CC2C)no1 (centres undefined) ?
Cycloheximide cs: 16*; AMA1 RON2 block: -29%; Shiga inhibitor: 26; SARS PLP yeast: 3%; Pf growth 96h: 23%; Pf growth 48h: 6%
